# USP10 inh: inhibitors of human USP10 deubiquitinase; Ubiquitin carboxyl-terminal hydrolase 10 (Homo sapiens), Q14694; purified USP10, Ub-rhodamine fluorescence, 60 min; inhibition, % at 20 µM; hit rate 1.1% among 47,000; AID 1645856, 2021
# USP17 block: inhibitors of human USP17 deubiquitinase | inhibition, % at 50 µM | AID 1645855, 2021 | Ubiquitin carboxyl-terminal hydrolase 17-like protein 5 (Homo sapiens), A8MUK1 | hit rate 6.5% among 47,000 | purified USP17, Ub-rhodamine cleavage fluorescence, 3 h
# USP8 block: inhibitors of human USP8 deubiquitinase | Ubiquitin carboxyl-terminal hydrolase 8 (Homo sapiens), P40818 | purified USP8, Ub-rhodamine cleavage fluorescence, 30 min | inhibition, % at 20 µM | hit rate 4.2% among 47,000
# USP28 block: inhibitors of human USP28 deubiquitinase; inhibition, % at 25 µM; purified USP28, Ub-rhodamine cleavage fluorescence, 30 min; Ubiquitin carboxyl-terminal hydrolase 28 (Homo sapiens), Q96RU2; hit rate 3% among 47,000
# Target sequence (Q96RU2 whole entry, looked up): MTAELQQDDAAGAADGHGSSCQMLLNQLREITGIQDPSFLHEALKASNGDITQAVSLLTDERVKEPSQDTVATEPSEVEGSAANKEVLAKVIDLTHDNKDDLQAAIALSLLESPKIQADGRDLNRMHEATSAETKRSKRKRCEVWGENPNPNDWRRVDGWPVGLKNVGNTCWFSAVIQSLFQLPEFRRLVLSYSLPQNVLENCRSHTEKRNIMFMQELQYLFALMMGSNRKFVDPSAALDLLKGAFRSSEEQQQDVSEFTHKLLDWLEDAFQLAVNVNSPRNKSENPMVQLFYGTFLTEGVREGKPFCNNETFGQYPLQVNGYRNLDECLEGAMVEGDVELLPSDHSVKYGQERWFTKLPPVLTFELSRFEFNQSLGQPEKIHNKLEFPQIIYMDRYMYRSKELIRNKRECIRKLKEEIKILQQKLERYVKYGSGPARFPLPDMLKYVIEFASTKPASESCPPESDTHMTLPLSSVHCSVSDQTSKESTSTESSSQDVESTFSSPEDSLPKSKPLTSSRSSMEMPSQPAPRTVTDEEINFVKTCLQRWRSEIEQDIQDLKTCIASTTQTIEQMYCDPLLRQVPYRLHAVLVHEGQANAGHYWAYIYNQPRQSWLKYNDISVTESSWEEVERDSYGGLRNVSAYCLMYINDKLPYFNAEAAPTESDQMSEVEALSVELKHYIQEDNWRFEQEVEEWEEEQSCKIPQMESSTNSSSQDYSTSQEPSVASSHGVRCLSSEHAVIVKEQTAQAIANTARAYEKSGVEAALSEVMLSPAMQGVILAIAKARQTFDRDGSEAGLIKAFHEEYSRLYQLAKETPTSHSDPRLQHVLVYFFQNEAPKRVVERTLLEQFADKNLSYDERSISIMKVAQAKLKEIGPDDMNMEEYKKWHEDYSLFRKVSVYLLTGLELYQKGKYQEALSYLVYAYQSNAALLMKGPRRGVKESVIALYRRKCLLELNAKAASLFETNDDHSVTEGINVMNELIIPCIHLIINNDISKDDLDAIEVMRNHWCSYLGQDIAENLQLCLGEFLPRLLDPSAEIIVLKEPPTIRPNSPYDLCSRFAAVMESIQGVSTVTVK
# USP30 block: inhibitors of human USP30 deubiquitinase. purified USP30, Ub-rhodamine cleavage fluorescence. Ubiquitin carboxyl-terminal hydrolase 30 (Homo sapiens), Q70CQ3. inhibition, % at 25 µM. hit rate 5.3% among 47,000. AID 1645860, 2021
# * hit, by the source's call; · = not tested or not shown. The list is not random: actives were taken first. Their share in the collection is about 13%. Rule as the data show it: active = inhibition above about 30%; inactive = the rest.
SMILES,USP10 inh,USP17 block,USP8 block,USP28 block,USP30 block
Cc1ccc(/C=C(\C(=O)N(CCO)Cc2ccccc2)n2ccccc2=O)cc1,0,16,29,7,16
COc1ccc(C(=O)NCc2noc(C3CCCCC3)n2)cc1C#N,0,-14,-52,42*,-3
Cc1ccc(NC(=O)C2CCCC2)cc1S(=O)(=O)N1CCOCC1,0,-14,-3,-9,-5
COc1ccc2c(C)c(CC(=O)N[C@@H](Cc3c[nH]c4ccc(O)cc34)C(=O)O)c(=O)oc2c1C,7,16,45*,9,-31
CCOC(=O)c1cc2c(ccn2C)n1Cc1cccc2ccccc12,-7,54*,87*,21,-50
Cc1c(C(=O)NCc2ccccc2)oc2ccc3c(c12)C(O)CC1(CCCCC1)O3 (stereo unspecified),7,3,3,17,11
Cc1ccccc1NC(=O)Cc1nnc(SCC(=O)Nc2cccc3ccccc23)n1C,-3,3,-13,-24,-17
Nc1c(-c2nc(-c3ccccc3Cl)no2)nnn1-c1ccc(Cl)cc1,60*,43*,94*,20,40*
COC(=O)c1ccc(CSc2nc3ccncc3n2CC(=O)N2CCCC2)cc1,-2,-26,-126,-10,-18
CC(=O)c1cccc(NC(=O)c2cnn(C)c2)c1,1,8,21,18,24
CCOc1ccc(S(=O)(=O)NCc2ccccc2Cl)c2ccccc12,15,32*,30*,20,45*
Cc1cccc(Cn2c(C3CCCO3)nc3ccccc32)c1 (stereo unspecified),-4,-6,-6,-2,0
N#Cc1ccc(-c2nc(-c3cn(Cc4cccc(F)c4)nn3)no2)cc1,18,36*,6,0,-32
O=C(CCc1ccccc1)N1CCN(c2nc3c(F)cc(F)cc3s2)CC1,5,16,18,19,35*
O=C(Nc1ccccc1)c1nc(-c2cn(-c3ccccc3)nn2)no1,5,17,20,19,41*
COc1ccc(Cn2c(SCc3ccc(C(=O)NCCc4ccccc4)cc3)nc3ccncc32)cc1,14,32*,-4,30,53*
CC(C)NC(=O)C(=O)NCCN1CCN(S(=O)(=O)c2ccc3ccccc3c2)CC1,-1,-4,-3,-19,-7
Cc1nn2c(C)c(C(=O)NCc3ccc(N(C)C)cc3)cnc2c1-c1ccccc1,-3,3,-245,0,-30
CC(=O)Nc1cccc(NC(=O)c2sc(-c3ccccc3F)nc2C)c1,0,-3,-24,4,5
C[C@@H](NC(=O)Cc1ccc(F)cc1)c1nc2cc(-c3ccccc3F)ncn2n1,8,16,16,1,8
COc1cc2c(C#N)c(OC)nc3c2c(n1)NC(C)(c1ccc(Br)cc1)N3 (stereo unspecified),-7,0,85*,9,-16
COc1ccc(CC(=O)Nc2ccccc2C(=O)Nc2ccc3c(c2)OCO3)cc1,-2,16,-2,-2,15
COc1cc2oc(=O)cc(CN3CCCCC3)c2cc1OC,0,45*,3,-4,2
COc1ccc(NC(=O)CCOc2ccccc2C)cc1S(=O)(=O)Nc1cc(C)ccc1Br,25,6,8,25,35*
Cc1cc(C)nc(SCc2cc(=O)n3[nH]c(C)c(-c4ccccc4)c3n2)n1,13,-5,-108,23,46*
SMILES,USP10 inh,USP17 block,USP8 block,USP28 block,USP30 block
O=C(CN1C(=O)NC2(CCCCC2)C1=O)Nc1ccc([N+](=O)[O-])cc1,11,65*,17,20,28
NCc1ccc(C(=O)N2CCC3(CC2)C(=O)Nc2ccccc23)cc1,-1,6,85*,8,5
O=C(Cn1c(=O)ccn(Cc2ccccc2)c1=O)NCc1ccco1,1,-4,-4,-2,-18
COc1ccc(-c2cc(C)no2)cc1S(=O)(=O)NCc1ccc(F)cc1,0,-2,3,-4,-2
COc1ccc(CNC(=O)c2cc3ccccc3cc2OC)cc1OC,0,-10,-4,-9,-12
O=C(Nc1ccc(Cl)c(Cl)c1)c1cccc(N2CCCCS2(=O)=O)c1,1,3,-2,34*,-5
COc1ccc(CC(=O)NCc2cc3ccccc3s2)cc1OC,-3,-6,-20,9,-23
COc1ccc(NC(=O)CSc2nc(-c3ccc4c(c3)OCO4)ccc2C#N)cc1OC,-4,33*,-21,14,-65
Cc1nc(-c2ccc(O)c(C(=O)O)c2)cc(C2CCNCC2)n1,-1,-32,-217,1,-9
Cn1nc(C2CCCN(S(=O)(=O)c3ccccc3Cl)C2)c2nccnc21 (stereo unspecified),2,-5,-13,-6,-7
O=C(c1ccc(Cn2c(=O)[nH]c3ccccc3c2=O)cc1)N1CCN(Cc2ccc3c(c2)OCO3)CC1,4,33*,9,18,25
COc1cccc(C(=O)Nc2nonc2-c2ccc(C(C)C)cc2)c1,18,15,44*,13,29
CS(=O)(=O)N1CCCC1c1nnc2n1CCNC2 (stereo unspecified),-2,-13,-103,1,6
Cc1ccc(CSc2nc3c(c(N(C)C)n2)CCCC3)cc1,8,14,21,47*,33*
C/C1=C/C=C/C=C\[C@H](C)[C@@H](O)CC(=O)/C(C)=C/C[C@H](O)/C=C/[C@H](C)[C@H](O)[C@@H](C)/C=C(\C)C(=O)c2c(O)c(C)cc3c2C(=O)C=C(NC1=O)C3=O,-8,21,-124,-47,-284
COc1ccc(-c2[nH]nc3c2C(c2ccc(OC)cc2)CC(=O)O3)cc1 (stereo unspecified),3,-16,1,-9,-10
COC(=O)c1cc2c(ccn2C)n1Cc1ccccc1OC,-5,19,70*,-27,-207
CC(=O)C1=C(C)Nc2nc3ccccc3n2C1c1ccc(O)cc1 (stereo unspecified),0,35*,-2,1,-19
CCCc1ccc(C(C)NC(=O)c2cnn3c(C(F)F)cc(-c4ccc(OC)cc4)nc23)cc1 (stereo unspecified),3,34*,22,18,15
Cc1cc(CCC2CN(C(=O)c3noc4c3CCCC4)CCO2)ncn1 (stereo unspecified),1,-52,-11,3,0
Cc1nccn1-c1cc(N2CCCCC2)nc2ccnn12,-4,-14,-18,-18,-33
Cc1sc(NC(=O)C2CCCC2)nc1-c1ccc2c(c1)CCN2C(=O)C1CCCCC1,6,11,12,22,22
O=C(c1cc(F)ccc1Br)N1CCN(Cc2cc(=O)n3ccccc3n2)CC1,-1,·,-13,-14,-23
Cc1ccc(NC(=O)N2CCC3(C2)C(=O)Nc2ccccc23)cc1 (stereo unspecified),1,2,12,14,9
COc1ccc(-c2cc(C(=O)NC3CCCc4ccccc43)c3ccccc3n2)cc1 (stereo unspecified),1,16,-35,4,17
COc1ccccc1S(=O)(=O)N1C[C@H]2NC(=O)c3ccccc3C(=O)[C@@]2(C)C1,1,1,4,1,1

# Screening data as filed in PubChem.
